Results published in PubChem BioAssay (NCATS).
Inconclusive results are not listed. Active and inactive are the calls of the source. Calls follow the shape of the dose curve; as a rule, active = well fitted cell-killing curve with a large enough effect; inconclusive = small, poorly fitted or top-dose-only effect, or effect the other way; inactive = flat fitted curve, though single readings scatter.

Columns and labels:
Experiment in all cases: Primary qHTS to identify gynecologic anti-cancer compounds using libraries of approved drugs and bioactive compounds (AID 1345084); also: nearly all actives have a fitted effect of over 55% in size
C33A = settings: Gynecologic cancer cell panel viability, ATPlite luminescence, 48 h; series mostly up to 57.5 µM
Procedure, shortened: (§1)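 Five-concentration response, 48 h; readout is ATP-driven luciferase luminescence.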

CAOV3 = settings: Gynecologic cancer cell panel viability, ATPlite luminescence, 48 h; series mostly up to 57.5 µM
Procedure, shortened: as §1

CASKI = settings: Gynecologic cancer cell panel viability, ATPlite luminescence, 48 h; series mostly up to 57.5 µM
Procedure, shortened: as §1

Es-2 = settings: Gynecologic cancer cell panel viability, ATPlite luminescence, 48 h; series mostly up to 57.5 µM
Procedure, shortened: as §1

HeLa = settings: Gynecologic cancer cell panel viability, ATPlite luminescence, 48 h; series mostly up to 57.5 µM
Procedure, shortened: as §1

Hek293T = settings: Gynecologic cancer cell panel viability, ATPlite luminescence, 48 h, control line for the selectivity index; series mostly up to 57.5 µM
Procedure, shortened: as §1

JEG-3 = settings: Gynecologic cancer cell panel viability, ATPlite luminescence, 48 h; series mostly up to 57.5 µM
Procedure, shortened: as §1

OV90 = settings: Gynecologic cancer cell panel viability, ATPlite luminescence, 48 h; series mostly up to 57.5 µM
Procedure, shortened: as §1

PA-1 = settings: Gynecologic cancer cell panel viability, ATPlite luminescence, 48 h; series mostly up to 57.5 µM
Procedure, shortened: as §1

SKOV3 = settings: Gynecologic cancer cell panel viability, ATPlite luminescence, 48 h; series mostly up to 57.5 µM
Procedure, shortened: as §1

Tov-21-G = settings: Gynecologic cancer cell panel viability, ATPlite luminescence, 48 h; series mostly up to 57.5 µM
Procedure, shortened: as §1

Tov112D = settings: Gynecologic cancer cell panel viability, ATPlite luminescence, 48 h; series mostly up to 57.5 µM
Procedure, shortened: as §1
% is scaled to controls: 0 for no effect and ±100 for the full control effect.

CC(C)(F)C[C@@H](N[C@@H](c1ccc(-c2ccc(S(C)(=O)=O)cc2)cc1)C(F)(F)F)C(=O)NC1(C#N)CC1
inactive: Potency (C33A) | Potency (CAOV3) | Potency (CASKI) | Potency (Es-2) | Potency (HeLa) | Potency (Hek293T) | Potency (JEG-3) | Potency (OV90) | Potency (PA-1) | Potency (SKOV3) | Potency (Tov-21-G) | Potency (Tov112D)

CC(=O)OC1C(O)C2C(C)C3=CC(=O)OC3(O)CC2C2(C)CCCC(C)(CO)C12 (stereo unspecified)
inactive: Potency (C33A) | Potency (CAOV3) | Potency (CASKI) | Potency (Es-2) | Potency (HeLa) | Potency (Hek293T) | Potency (JEG-3) | Potency (OV90) | Potency (PA-1) | Potency (SKOV3) | Potency (Tov-21-G) | Potency (Tov112D)

COC(=O)C1=CO[C@@H](O[C@@H]2O[C@H](CO[C@@H]3O[C@H](COC(=O)/C=C/c4cc(OC)c(O)c(OC)c4)[C@@H](O)[C@H](O)[C@H]3O)[C@@H](O)[C@H](O)[C@H]2O)[C@@H]2C(CO)=CC[C@H]12
inactive: Potency (C33A) | Potency (CAOV3) | Potency (CASKI) | Potency (Es-2) | Potency (HeLa) | Potency (Hek293T) | Potency (JEG-3) | Potency (OV90) | Potency (PA-1) | Potency (SKOV3) | Potency (Tov-21-G) | Potency (Tov112D)

C[C@@H]1O[C@@H](OC[C@H]2O[C@@H](OC(CCCCc3ccc(O)cc3)CCc3ccc(O)cc3)[C@H](O)[C@@H](O)[C@@H]2O)[C@H](O)[C@H](O)[C@H]1O (stereo partly specified)
inactive: Potency (C33A) | Potency (CAOV3) | Potency (CASKI) | Potency (Es-2) | Potency (HeLa) | Potency (Hek293T) | Potency (JEG-3) | Potency (OV90) | Potency (PA-1) | Potency (SKOV3) | Potency (Tov-21-G) | Potency (Tov112D)

C=C[C@H]1[C@H](O[C@@H]2O[C@H](CO)[C@@H](O)[C@H](O)[C@H]2O)OC=C(C(=O)OC)[C@H]1C[C@@H]1c2cc(O)c(O)cc2CCN1C(C)=O
inactive: Potency (C33A) | Potency (CAOV3) | Potency (CASKI) | Potency (Es-2) | Potency (HeLa) | Potency (Hek293T) | Potency (JEG-3) | Potency (OV90) | Potency (PA-1) | Potency (SKOV3) | Potency (Tov-21-G) | Potency (Tov112D)

CC(=O)O[C@H]1[C@@H](O)[C@H](O[C@H]2[C@@H]3C=CO[C@@H](O[C@H]4O[C@@H](CO)[C@H](O)[C@@H](O)[C@@H]4O)[C@@H]3[C@@]3(CO)O[C@@H]23)O[C@@H](C)[C@@H]1OC(=O)/C=C/c1ccccc1
inactive: Potency (C33A) | Potency (CAOV3) | Potency (CASKI) | Potency (Es-2) | Potency (HeLa) | Potency (Hek293T) | Potency (JEG-3) | Potency (OV90) | Potency (PA-1) | Potency (SKOV3) | Potency (Tov-21-G) | Potency (Tov112D)

CC1CC(C(O)C(C)(C)O)OC2CC3(C)C4(C)CCC5C(C)(C)C(=O)CCC5(C)C4CCC3(O)C12O (stereo unspecified)
inactive: Potency (C33A) | Potency (CAOV3) | Potency (CASKI) | Potency (Es-2) | Potency (HeLa) | Potency (Hek293T) | Potency (JEG-3) | Potency (OV90) | Potency (PA-1) | Potency (SKOV3) | Potency (Tov-21-G) | Potency (Tov112D)

CCOCc1nc2c(N)nc3ccccc3c2n1CC(C)(C)O
inactive: Potency (C33A) | Potency (CAOV3) | Potency (CASKI) | Potency (Es-2) | Potency (HeLa) | Potency (Hek293T) | Potency (JEG-3) | Potency (OV90) | Potency (PA-1) | Potency (SKOV3) | Potency (Tov-21-G) | Potency (Tov112D)

C[C@@H]1CC[C@]2(C(=O)O[C@@H]3O[C@H](CO)[C@@H](O)[C@H](O)[C@H]3O)CC[C@]3(C)C(=CCC4[C@@]5(C)C[C@@H](O)[C@H](O)[C@@](C)(C(=O)O[C@H]6[C@H](O)C[C@@]7(C)C(CC[C@]8(C)C7CC=C7[C@H]9[C@](C(=O)O[C@@H]%10O[C@H](CO)[C@@H](O)[C@H](O)[C@H]%10O)(CC[C@@H](C)[C@@]9(C)O)CC[C@]78C)[C@@]6(CO)C(=O)O)C5CC[C@]43C)[C@@H]2[C@]1(C)O (stereo partly specified)
inactive: activity change, negative = cytotoxicity (C33A) 2.44% [at 6.55 µM] | activity change, negative = cytotoxicity (CAOV3) 6.22% [at 6.55 µM] | activity change, negative = cytotoxicity (CASKI) 11.5% [at 6.55 µM] | activity change, negative = cytotoxicity (Es-2) -0.958% [at 6.55 µM] | activity change, negative = cytotoxicity (HeLa) -3.59% [at 6.55 µM] | activity change, negative = cytotoxicity (Hek293T) 2.04% [at 6.55 µM] | activity change, negative = cytotoxicity (JEG-3) -2.9% [at 6.55 µM] | activity change, negative = cytotoxicity (OV90) -0.495% [at 6.55 µM] | activity change, negative = cytotoxicity (PA-1) 8.04% [at 6.55 µM] | activity change, negative = cytotoxicity (SKOV3) 17.7% [at 6.55 µM] | activity change, negative = cytotoxicity (Tov-21-G) 0.548% [at 6.55 µM] | activity change, negative = cytotoxicity (Tov112D) 3.01% [at 6.55 µM]

C[C@@]12C[C@]3(O)O[C@H](O1)[C@]1(COC(=O)c4ccccc4)[C@H]3C[C@@]12O[C@@H]1O[C@H](CO)[C@@H](O)[C@H](O)[C@H]1O
inactive: Potency (C33A) | Potency (CAOV3) | Potency (CASKI) | Potency (Es-2) | Potency (HeLa) | Potency (Hek293T) | Potency (JEG-3) | Potency (OV90) | Potency (PA-1) | Potency (SKOV3) | Potency (Tov-21-G) | Potency (Tov112D)

CC/C=C\CCO[C@@H]1O[C@H](CO)[C@@H](O)[C@H](O)[C@H]1O
inactive: Potency (C33A) | Potency (CAOV3) | Potency (CASKI) | Potency (Es-2) | Potency (HeLa) | Potency (Hek293T) | Potency (JEG-3) | Potency (OV90) | Potency (PA-1) | Potency (SKOV3) | Potency (Tov-21-G) | Potency (Tov112D)

CC(=O)N1CCc2ccc(O)c(OC3OC(COC4OCC(O)(CO)C4O)C(O)C(O)C3O)c2C1Cc1ccc(O)cc1 (stereo unspecified)
inactive: Potency (C33A) | Potency (CAOV3) | Potency (CASKI) | Potency (Es-2) | Potency (HeLa) | Potency (Hek293T) | Potency (JEG-3) | Potency (OV90) | Potency (PA-1) | Potency (SKOV3) | Potency (Tov-21-G) | Potency (Tov112D)

C[C@@H]1CCN(C(=O)N2CCCC2)C[C@@H]1N(C)c1ncnc2[nH]ccc12
inactive: Potency (C33A) | Potency (CAOV3) | Potency (CASKI) | Potency (Es-2) | Potency (HeLa) | Potency (Hek293T) | Potency (JEG-3) | Potency (OV90) | Potency (PA-1) | Potency (SKOV3) | Potency (Tov112D)

C=C1C(=O)OC2C1C(O)CC1(C)C(O)CCC(C=O)C21 (stereo unspecified)
inactive: Potency (C33A) | Potency (CAOV3) | Potency (CASKI) | Potency (Es-2) | Potency (HeLa) | Potency (Hek293T) | Potency (JEG-3) | Potency (OV90) | Potency (PA-1) | Potency (Tov-21-G) | Potency (Tov112D)
